Among the data in PubChem BioAssay AID2202239 (National Center for Advancing Translational Sciences (NCATS), 2025) are Potency values, retold here.

SMILES strings stand for the structures. The source made the active and inactive calls. Calls come from the whole dose curve; as a rule, active = well fitted inhibition curve with a large enough effect; inactive = flat fitted curve, though single readings scatter. Square brackets hold non-standard residues; d marks the D form. Peptide text beside a SMILES is read from it. * marks the point of attachment. Dolaproine = CO[C@@H]([C@@H]1CCCN1)[C@@H](C)C(=O)O; Dil = CC[C@H](C)[C@H](NC)[C@@H](CC(=O)O)OC; NMe2Val = CC(C)[C@@H](C(=O)*)N(C)C; X1 = C[C@@H](N*)[C@@H](O)c1ccccc1; NMeV = CN[C@H](C(=O)O)C(C)C

This assay in a line: Identification of antibody-drug conjugate (ADC) payloads which are substrates of ATP-binding cassette drug efflux transporters: ABCB1-HeLa-KB-8-5-11 cell line with tariquidar. The following applies: KB-8-5-11 (P-gp) + tariquidar, viability, CellTiter-Glo, 48 h. The text has this:
Antibody-drug conjugates (ADCs) feature an antibody recognizing a specific protein joined to a potent toxic payload. Numerous antibody-drug conjugates have received FDA approval; however, clinical resistance arises. Resistance mechanisms include decreased expression or mutation of the antibody target, impaired payload release, or increased expression of ATP-binding cassette (ABC) efflux transporters associated with multidrug resistance. We therefore sought to characterize the interaction of ABC multidrug transporters with ADC payloads. We performed a high-throughput screen with 27 common ADC payloads using cells lines expressing ABC transporters P-glycoprotein (P-gp, encoded by ABCB1) or ABCG2 (encoded by ABCG2). Confirmatory assays were also performed using cells transfected to express P-gp, ABCG2, or MRP1 (encoded by ABCC1). Several commonly used ADC payloads were substrates of P-gp, including calicheamicin gamma1, monomethyl auristatin E, DM1, and DM4. All the pyrrolobenzodiazepines tested - SJG136, SGD-1882, SG2057, and SG3199 - were substrates of P-gp, ABCG2, and MRP1. […] These findings highlight the risk of transporter-mediated resistance with certain ADC payloads and underscore the importance of selecting payloads that evade ABC transporter recognition in future ADC development.
HEK-293 cells were transfected with empty vector (pcDNA) or vector containing the human ABCB1 (MDR-19), ABCG2 (R-5), or ABCC1 gene (MRP1) and were maintained in EMEM with 2 mg/mL G418 added to maintain transporter expression. The HeLa derivative KB-3-1 and the P-gp overexpressing KB-8-5-11 subline were maintained in DMEM; KB-8-5-11 additionally received 100 ng/mL colchicine. H460 parental cells were obtained from the Division of Cancer Treatment and Diagnosis Tumor Repository, National Cancer Institute at Frederick, MD and were cultured in RPMI. The ABCG2 expressing subline H460 MX20 was generated by selecting H460 cells in 20 nM mitoxantrone. Media in all cases was supplemented with 10% FBS and 1% penicillin-streptomycin. We explored 27 common ADC payloads, in two orthogonal, paired cell line sets-a drug selected and transfected set for each transporter--to identify substrates of the ABC transporters P-gp and ABCG2. Compounds were sourced from Levena Biopharma (San Diego, CA), Selleck Chem (Houston, TX), ChemieTek (Indianapolis, IN), or Microsource Discovery Systems (Gaylordsville, CT). Screening was performed as previously described. Briefly, cells were plated at a density of 500 cells/well in 1536 well plates with compounds added using a 1536-head pin tool (Kalypsys, San Diego CA). Cells were incubated with cytotoxic drugs and processed with CellTiter Glo reagent (Promega, Madison, WI) to determine viability after 48 hours. P-gp substrates were identified by comparing compound activity between paired sets of low-expressing (sensitive) and over-expressing (resistant) cell lines.
On to `COc1cc2cc(c1Cl)N(C)C(=O)C[C@H](OC(=O)C(C)C)[C@]1(C)O[C@H]1[C@H](C)[C@@H]1C[C@@](O)(NC(=O)O1)[C@H](OC)C=CC=C(C)C2`, for which the Potency is 0.1 nM (active).

Regarding `CC[C@H](C)[C@@H]([C@@H](CC(=O)N1CCC[C@H]1[C@H](OC)[C@@H](C)C(=O)N[C@H](C)[C@@H](O)c1ccccc1)OC)N(C)C(=O)[C@@H](NC(=O)[C@H](C(C)C)N(C)C)C(C)C`, the Potency was 0.2 nM (active). Take `CC[C@H](C)[C@@H]1NC(=O)CNC(=O)[C@H]2Cc3c([nH]c4cc(O)ccc34)S(=O)C[C@H](NC(=O)CNC1=O)C(=O)N[C@@H](CC(N)=O)C(=O)N1C[C@H](O)C[C@H]1C(=O)N[C@@H]([C@@H](C)[C@@H](O)CO)C(=O)N2` (some centres not stated): the Potency was 4200 nM (active).

Regarding `COc1cccc2c1C(=O)c1c(O)c3c(c(O)c1C2=O)C[C@@](O)(C(=O)CO)CC3OC1CC(N2CCOC(OC)C2)C(O)C(C)O1` (some centres not stated), the Potency is 10.6 nM (active). Regarding `CC[C@H](C)[C@@H]([C@@H](CC(=O)N1CCC[C@H]1[C@H](OC)[C@@H](C)C(=O)N[C@@H](Cc1ccccc1)C(=O)O)OC)N(C)C(=O)[C@@H](NC(=O)[C@H](C(C)C)N(C)C)C(C)C` (NMe2Val-V[Dil][Dolaproine]F-OH), the Potency is 18.8 nM (active). Next, `CC[C@H](C)[C@@H]([C@@H](CC(=O)N1CCC[C@H]1[C@H](OC)[C@@H](C)C(=O)N[C@H](C)[C@@H](O)c1ccccc1)OC)N(C)C(=O)[C@@H](NC(=O)[C@@H](NC)C(C)C)C(C)C` (H-[NMeV]V[Dil][Dolaproine]-X1): 0.2 nM (active); `CC[C@@]1(O)C(=O)OCc2c1cc1n(c2=O)Cc2cc3ccccc3nc2-1`: 375 nM (active).
